The source of these data is PubChem BioAssay (Tox21).

Records with an inconclusive call do not appear. Values without a mark were called inactive. Active and inactive are the calls of the source. Calls come from the whole dose curve; as a rule, active = well fitted curve in the direction sought with a large enough effect in the repeat runs; inconclusive = weak or mixed curves; inactive = no such curve, though single readings can be large; an effect the other way counts as inactive or inconclusive.

The target of experiment [1] is Nuclear receptor subfamily 1 group I member 2 (Homo sapiens) (UniProt O75469). The experiment is described as follows: Human pregnane X receptor (PXR) small molecule agonists, qHTS assay (AID 1346982). Note: nearly all actives have a fitted effect of over 35% in size. Note: potency is the fitted concentration of half-maximal effect. The method, boiled down: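 Agonist mode: luminescence from ONE-Glo after 24 h compound exposure at 37C in HepG2 cells carrying hPXR-responsive CYP3A4 luciferase, plated in charcoal-stripped serum medium 5 h beforehand.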
(qHTS replaces the single test concentration by a dilution series.)

In experiment [2] the target is Cytochrome P450 1A2 (Homo sapiens) (UniProt P05177). The experiment is described as follows: Cytochrome P450 Family 1 Subfamily A Member 2 (CYP1A2) small molecule antagonists: luciferase reporter qHTS assay (AID 1671199). For activity change, negative = inhibition: series mostly up to about 120 µM. Note: nearly all actives have a fitted effect of over 50% in size. Note: potency is the fitted concentration of half-maximal effect. The method, boiled down:
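Luminescence from luciferin formed by CYP1A2 from a proluciferin substrate, read 20 min after detection reagent. Compound was pre-incubated 10 min with enzyme-substrate, and reaction started with NADPH regeneration solution for 1 h at room temperature; furafylline control.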
On the technique in general: Reporter assays use an easily measured gene product as a stand-in for the process of interest.

Experiment [3] has as its target Voltage-gated inwardly rectifying potassium channel KCNH2 (Homo sapiens) (UniProt Q12809). Nature of the experiment: Human Ether-a-go-go-Related Gene (hERG) channel small molecule antagonists: fluorescence cell-based qHTS assay (AID 1671200).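 Note: hERG-expressing U2OS cells given a thallium stimulus after FluxOR II dye loading; series mostly up to about 77 µM; nearly all actives have a fitted effect of over 50% in size.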 The gist of the method: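 Fluorescence at 540 nm emission (480 nm excitation) was recorded kinetically for 2 min at 1-second intervals once the thallium-containing stimulus reached cells previously loaded with FluxOR II dye.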

The target in experiment [4] is Cytochrome P450 3A4 (Homo sapiens) (UniProt P08684). Nature of the experiment: Cytochrome P450 Family 3 Subfamily A Member 4 (CYP3A4) small molecule antagonists: luciferase reporter qHTS assay (AID 1671201). For activity change, negative = inhibition: series mostly up to about 120 µM. Note: nearly all actives have a fitted effect of over 50% in size. Note: potency is the fitted concentration of half-maximal effect. The method, boiled down:
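qHTS, 1536-well. CYP3A4 + proluciferin substrate, cpd 10 min RT → NADPH regen 1 h RT → detection reagent 20 min → luminescence (RLU). Ketoconazole positive control.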

For experiment [5], the target named is Cytochrome P450 2C9 (Homo sapiens) (UniProt P11712). The experiment is described as follows: Cytochrome P450 Family 2 Subfamily C Member 9 (CYP2C9) small molecule antagonists: luciferase reporter qHTS assay (AID 1671198). For activity change, negative = inhibition: series mostly up to about 120 µM. Note: nearly all actives have a fitted effect of over 50% in size. Note: potency is the fitted concentration of half-maximal effect. The method, boiled down: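 Enzyme-substrate mix preincubated with compound 10 min at room temperature; reaction started with NADPH regeneration solution, 1 h 37C. Luminescent luciferin product read after 20 min detection reagent.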

The target of experiment [6] is Cytochrome P450 2C19 (Homo sapiens) (UniProt P33261). The experiment is described as follows: Cytochrome P450 Family 2 Subfamily C Member 19 (CYP2C19) small molecule antagonists: luciferase reporter qHTS assay (AID 1671197). For activity change, negative = inhibition: series mostly up to about 120 µM. Note: nearly all actives have a fitted effect of over 65% in size. Note: potency is the fitted concentration of half-maximal effect. The gist of the method: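 Compounds were tested on CYP2C19 activity via proluciferin conversion to luciferin. The 37C, 1 h reaction followed NADPH addition; detection reagent stopped it.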

The target of experiment [7] is Cytochrome P450 2D6 (Homo sapiens) (UniProt P10635). The experiment is described as follows: Cytochrome P450 Family 2 Subfamily D Member 6 (CYP2D6) small molecule antagonists: luciferase reporter qHTS assay (AID 1671196). For activity change, negative = inhibition: series mostly up to about 120 µM. Note: nearly all actives have a fitted effect of over 50% in size. Note: potency is the fitted concentration of half-maximal effect. The gist of the method:
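CYP2D6 activity was followed as luminescence from its luciferin product after a 1 h NADPH-driven reaction at room temperature. Enzyme-substrate mix and compound were pre-incubated for 10 min, and the signal was read 20 min after adding detection reagent.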

The target of experiment [8] is Nuclear receptor subfamily 1 group I member 2 (Rattus norvegicus) (UniProt Q9R1A7). Nature of the experiment: Rat pregnane X receptor (rPXR) activation by small molecules, qHTS assay (AID 1346983). Note: nearly all actives have a fitted effect of over 20% in size. Note: potency is the fitted concentration of half-maximal effect. The note with it: rPXR luciferase reporter cells, One-Glo luminescence, 24 h; max activation: active compounds read high. The gist of the method: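 Luminescent readout (One-Glo luciferase, 30 min room temperature) followed 24 hr compound treatment at 37 C of rPXR cells plated 2,000 per well and preincubated 5hr; qHTS format with compounds delivered in DMSO.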

Experiment [9] has as its target Nuclear receptor subfamily 1 group I member 2 (Homo sapiens) (UniProt O75469). The experiment is described as follows: Human pregnane X receptor (PXR) activation by small molecules, qHTS assay (AID 1346985). Note: nearly all actives have a fitted effect of over 40% in size. The gist of the method: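 DPX-2 cells (HepG2 co-transfected with a PXR response element and a CYP3A4-promoter luciferase construct) were seeded at 2,000 per well, rested 5 hr at 37C, then exposed to DMSO-dissolved compounds for 24 hr. Activation was read as luciferase luminescence.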
% is set by controls: 0 for no effect and ±100 for the full control effect.

Chain of Cytochrome P450 2C19 (Homo sapiens) (P33261 whole entry, looked up): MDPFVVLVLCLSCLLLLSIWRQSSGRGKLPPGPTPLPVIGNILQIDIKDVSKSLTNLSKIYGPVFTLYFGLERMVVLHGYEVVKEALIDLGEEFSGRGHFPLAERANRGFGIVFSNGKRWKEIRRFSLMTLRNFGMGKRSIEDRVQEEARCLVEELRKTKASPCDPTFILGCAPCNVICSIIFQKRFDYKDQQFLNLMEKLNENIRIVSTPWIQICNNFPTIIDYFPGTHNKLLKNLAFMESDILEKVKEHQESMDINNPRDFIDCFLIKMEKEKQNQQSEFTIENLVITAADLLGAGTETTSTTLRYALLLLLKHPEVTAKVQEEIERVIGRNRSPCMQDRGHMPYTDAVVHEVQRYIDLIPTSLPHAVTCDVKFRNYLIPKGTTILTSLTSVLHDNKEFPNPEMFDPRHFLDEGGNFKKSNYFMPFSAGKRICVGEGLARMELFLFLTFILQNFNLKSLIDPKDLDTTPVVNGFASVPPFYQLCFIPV
Chain of Cytochrome P450 2C9 (Homo sapiens) (P11712 whole entry, looked up): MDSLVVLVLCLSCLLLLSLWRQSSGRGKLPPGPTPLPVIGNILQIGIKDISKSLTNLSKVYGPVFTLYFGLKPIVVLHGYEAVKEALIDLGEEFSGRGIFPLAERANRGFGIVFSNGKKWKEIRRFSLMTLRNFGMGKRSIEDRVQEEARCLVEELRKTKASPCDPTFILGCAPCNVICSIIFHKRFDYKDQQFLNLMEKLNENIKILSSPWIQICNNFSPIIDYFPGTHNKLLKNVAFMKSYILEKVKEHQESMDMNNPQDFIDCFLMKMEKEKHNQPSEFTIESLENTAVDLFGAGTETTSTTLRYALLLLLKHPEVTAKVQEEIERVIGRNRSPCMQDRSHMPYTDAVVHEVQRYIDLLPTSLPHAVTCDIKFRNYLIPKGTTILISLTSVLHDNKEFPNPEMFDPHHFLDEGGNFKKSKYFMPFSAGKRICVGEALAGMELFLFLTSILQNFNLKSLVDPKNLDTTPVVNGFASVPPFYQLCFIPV
Chain of Nuclear receptor subfamily 1 group I member 2 (Homo sapiens) (O75469 whole entry, looked up): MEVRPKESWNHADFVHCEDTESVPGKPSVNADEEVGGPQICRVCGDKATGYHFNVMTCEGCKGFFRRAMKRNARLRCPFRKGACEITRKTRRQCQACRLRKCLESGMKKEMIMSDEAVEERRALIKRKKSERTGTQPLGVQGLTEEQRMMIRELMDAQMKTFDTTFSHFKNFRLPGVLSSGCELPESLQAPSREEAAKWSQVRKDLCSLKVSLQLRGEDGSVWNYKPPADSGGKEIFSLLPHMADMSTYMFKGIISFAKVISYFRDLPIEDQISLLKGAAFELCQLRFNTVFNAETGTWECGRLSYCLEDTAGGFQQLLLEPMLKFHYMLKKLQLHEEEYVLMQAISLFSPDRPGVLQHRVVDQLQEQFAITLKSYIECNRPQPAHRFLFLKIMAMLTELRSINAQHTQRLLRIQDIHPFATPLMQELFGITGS
Chain of Cytochrome P450 2D6 (Homo sapiens) (P10635 whole entry, looked up): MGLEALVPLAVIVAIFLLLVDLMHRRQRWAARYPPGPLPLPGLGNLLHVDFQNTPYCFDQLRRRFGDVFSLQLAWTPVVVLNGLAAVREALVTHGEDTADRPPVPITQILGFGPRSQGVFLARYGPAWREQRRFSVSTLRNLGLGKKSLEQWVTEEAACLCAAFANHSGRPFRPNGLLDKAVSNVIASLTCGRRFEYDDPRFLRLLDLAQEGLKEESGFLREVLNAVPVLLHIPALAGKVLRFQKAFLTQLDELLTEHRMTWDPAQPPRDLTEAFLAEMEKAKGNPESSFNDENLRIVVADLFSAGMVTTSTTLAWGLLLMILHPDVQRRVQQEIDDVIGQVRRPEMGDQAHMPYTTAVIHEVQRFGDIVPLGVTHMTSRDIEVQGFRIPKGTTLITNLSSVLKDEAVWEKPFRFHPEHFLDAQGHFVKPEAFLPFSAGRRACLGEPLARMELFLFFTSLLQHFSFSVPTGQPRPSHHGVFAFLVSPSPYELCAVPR
Chain of Nuclear receptor subfamily 1 group I member 2 (Rattus norvegicus) (Q9R1A7 whole entry, looked up): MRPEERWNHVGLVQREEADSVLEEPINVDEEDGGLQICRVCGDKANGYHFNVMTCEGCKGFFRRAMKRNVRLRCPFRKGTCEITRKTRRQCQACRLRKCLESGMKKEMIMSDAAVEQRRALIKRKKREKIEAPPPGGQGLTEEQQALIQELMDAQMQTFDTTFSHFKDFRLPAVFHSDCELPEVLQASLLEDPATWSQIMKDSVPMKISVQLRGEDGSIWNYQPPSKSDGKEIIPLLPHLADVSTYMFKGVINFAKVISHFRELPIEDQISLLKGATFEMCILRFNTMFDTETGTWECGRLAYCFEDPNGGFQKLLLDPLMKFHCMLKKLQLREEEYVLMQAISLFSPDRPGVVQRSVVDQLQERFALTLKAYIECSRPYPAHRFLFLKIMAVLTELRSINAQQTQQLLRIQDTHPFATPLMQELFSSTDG
Chain of Voltage-gated inwardly rectifying potassium channel KCNH2 (Homo sapiens) (Q12809 whole entry, looked up): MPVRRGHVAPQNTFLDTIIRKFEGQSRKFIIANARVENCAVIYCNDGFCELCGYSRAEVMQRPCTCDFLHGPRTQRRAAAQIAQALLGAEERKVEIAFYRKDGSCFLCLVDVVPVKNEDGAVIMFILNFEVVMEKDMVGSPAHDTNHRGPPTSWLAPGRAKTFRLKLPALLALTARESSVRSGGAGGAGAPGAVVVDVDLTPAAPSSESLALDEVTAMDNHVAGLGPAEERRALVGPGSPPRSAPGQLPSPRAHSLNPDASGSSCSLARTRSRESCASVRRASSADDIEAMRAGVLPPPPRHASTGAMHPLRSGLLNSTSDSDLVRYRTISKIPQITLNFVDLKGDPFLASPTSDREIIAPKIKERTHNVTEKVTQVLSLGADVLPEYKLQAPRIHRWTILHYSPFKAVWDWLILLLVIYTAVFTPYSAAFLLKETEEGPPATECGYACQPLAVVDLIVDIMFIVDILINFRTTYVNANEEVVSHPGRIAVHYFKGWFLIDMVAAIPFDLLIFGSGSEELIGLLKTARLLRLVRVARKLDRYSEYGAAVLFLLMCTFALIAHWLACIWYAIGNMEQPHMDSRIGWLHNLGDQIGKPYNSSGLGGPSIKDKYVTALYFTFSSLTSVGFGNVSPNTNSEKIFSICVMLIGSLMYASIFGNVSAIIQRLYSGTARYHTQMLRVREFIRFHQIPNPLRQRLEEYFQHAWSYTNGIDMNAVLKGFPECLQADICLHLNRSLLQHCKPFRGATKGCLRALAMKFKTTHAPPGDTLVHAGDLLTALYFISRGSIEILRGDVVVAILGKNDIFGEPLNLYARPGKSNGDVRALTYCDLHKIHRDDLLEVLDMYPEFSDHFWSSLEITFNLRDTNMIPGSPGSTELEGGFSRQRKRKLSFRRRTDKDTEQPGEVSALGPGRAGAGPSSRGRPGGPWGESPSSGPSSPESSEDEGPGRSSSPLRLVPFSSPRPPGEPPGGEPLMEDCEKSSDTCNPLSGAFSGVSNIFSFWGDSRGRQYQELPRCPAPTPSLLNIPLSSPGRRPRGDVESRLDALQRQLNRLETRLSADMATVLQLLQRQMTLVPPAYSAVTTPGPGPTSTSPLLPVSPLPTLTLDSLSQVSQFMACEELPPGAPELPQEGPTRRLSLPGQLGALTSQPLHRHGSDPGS
Chain of Cytochrome P450 1A2 (Homo sapiens) (P05177 whole entry, looked up): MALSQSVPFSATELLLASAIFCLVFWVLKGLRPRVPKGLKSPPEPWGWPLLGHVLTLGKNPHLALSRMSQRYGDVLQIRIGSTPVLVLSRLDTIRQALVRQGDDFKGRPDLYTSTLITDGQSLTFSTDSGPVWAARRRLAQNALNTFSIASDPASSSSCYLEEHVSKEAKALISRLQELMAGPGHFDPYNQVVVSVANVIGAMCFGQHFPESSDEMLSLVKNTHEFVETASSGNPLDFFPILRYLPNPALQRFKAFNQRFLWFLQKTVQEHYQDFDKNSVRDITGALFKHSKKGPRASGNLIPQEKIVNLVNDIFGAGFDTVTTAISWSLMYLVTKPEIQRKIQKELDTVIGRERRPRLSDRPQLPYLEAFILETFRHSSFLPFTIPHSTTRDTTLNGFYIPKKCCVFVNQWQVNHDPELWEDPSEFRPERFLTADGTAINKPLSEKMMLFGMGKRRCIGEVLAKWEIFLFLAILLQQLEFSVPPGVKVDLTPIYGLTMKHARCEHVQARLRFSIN
Chain of Cytochrome P450 3A4 (Homo sapiens) (P08684 whole entry, looked up): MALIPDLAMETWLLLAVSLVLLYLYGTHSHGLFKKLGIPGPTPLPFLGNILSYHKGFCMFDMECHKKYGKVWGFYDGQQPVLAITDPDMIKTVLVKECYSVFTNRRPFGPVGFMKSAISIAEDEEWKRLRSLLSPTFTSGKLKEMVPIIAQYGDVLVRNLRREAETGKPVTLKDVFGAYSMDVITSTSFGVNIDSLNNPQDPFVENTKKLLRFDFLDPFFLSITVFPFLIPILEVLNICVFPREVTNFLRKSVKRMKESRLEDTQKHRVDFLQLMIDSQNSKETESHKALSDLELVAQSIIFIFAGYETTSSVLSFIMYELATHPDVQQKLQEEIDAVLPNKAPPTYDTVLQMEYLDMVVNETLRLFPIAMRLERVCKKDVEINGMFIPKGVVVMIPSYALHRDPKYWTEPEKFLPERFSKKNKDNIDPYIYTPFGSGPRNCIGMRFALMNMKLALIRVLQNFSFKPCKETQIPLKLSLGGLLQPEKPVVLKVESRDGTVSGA

As for `CC(=O)N1CCN(c2ccc(O)cc2)CC1`, the Potency entry in experiment [1], in experiment [3] and in [4] was “inactive” in each case. In addition, the Potency in experiment [2] was 24.5 µM (active).
On to `O=CO`, for which, in experiment [3], the activity change, negative = inhibition was -0.636% [at 6.97 µM].
As for `O=C(COCCOCCOCC(=O)Nc1c(I)cc(I)c(C(=O)O)c1I)Nc1c(I)cc(I)c(C(=O)O)c1I`, the Potency entry in experiment [1], in [5], in [2], in experiment [3] and in [4] was “inactive” each time.
`COc1ccc(NS(=O)(=O)c2ccc(N)cc2)nn1`: the Potency entry in experiment [3] is “inactive”.
On to `Cc1nc2ccccc2c(=O)o1`, for which the Potency result in experiment [1] and in experiment [4] was “inactive” throughout.
As for `O=C(O)c1ccccc1C(=O)OCc1ccccc1`, the Potency entry in [6], in experiment [2], in experiment [3] and in [4] was “inactive” each time.
`CCCCCCCCCOCC1CO1` (centres undefined): the Potency in [5] is 82.8 µM (active). In addition, the Potency result in experiment [3] was “inactive”.
Regarding `CN(C1CCCCC1)S(=O)(=O)c1ccccc1N`, the results for the Potency in experiment [1], in [6] and in experiment [5] were 27.3 µM (active), 3.17 µM (active) and 6.33 µM (active), respectively. The Potency result in experiment [3] was “inactive”.
Take `C=CCOc1c(Br)cc(C(C)(C)c2cc(Br)c(OCC=C)c(Br)c2)cc1Br`: the Potency result in experiment [7], in experiment [5], in experiment [2], in experiment [3] and in experiment [4] was “inactive” in each case.
In the case of `CCOC(=O)CC#N`, the Potency entry in experiment [1], in experiment [3] and in [4] was “inactive” in each case. In [6], the Potency is 39.5 µM (active).
As to `C[C@H]1O[C@H](O[C@H]2[C@H](O)[C@@H](O)[C@@H](O[C@H]3[C@H](O)[C@@H](O)[C@H](O)O[C@@H]3CO)O[C@@H]2CO)[C@H](O)[C@@H](O)[C@@H]1N[C@H]1C=C(CO)[C@@H](O)[C@H](O)[C@H]1O`, in [8], the max activation is -1.07%. The Potency entry in experiment [7], in [6], in experiment [5], in experiment [2], in [3] and in experiment [4] was “inactive” each time.
For the compound `CCC(=O)OCCC(C)CCC=C(C)C` (centres undefined), the Potency entry in experiment [1] and in experiment [3] was “inactive” in each case. Further, the Potency is 20 µM (active) in experiment [6], 25.2 µM (active) in [5], 39.9 µM (active) in [2] and 12.6 µM (active) in [4].
Take `Cc1cccc(Nc2ccncc2S(=O)(=O)NC(=O)NC(C)C)c1`: the max activation in experiment [8] was -0.7%. The Potency entry in [9], in [7], in experiment [2] and in experiment [3] was “inactive” each time. The Potency in experiment [5] was 13.8 µM (active).
Turning to `C1CCN2C[C@@H]3C[C@@H](CN4CCCC[C@@H]34)[C@H]2C1`, the Potency result in experiment [3] is “inactive”.
As to `Cc1ccc2c(c1)c1c3n2CCNC3CCC1` (centres undefined), the max activation in experiment [8] is -0.806%. Besides, in experiment [3], the Potency result is “inactive”.
`C=CCOC(=O)c1ccc(C(=O)OCC=C)c(C(=O)OCC=C)c1`: in [1], the Potency entry was “inactive”. The Potency in experiment [6] is 0.159 µM (active); in [5], 0.399 µM (active); in [2], 6.33 µM (active); in experiment [4] it was 1.78 µM (active).
On to `CCN(Cc1cccc(S(=O)(=O)O)c1)c1ccccc1`, for which the Potency entry in [1], in [2], in experiment [3] and in [4] was “inactive” each time. In addition, the Potency in experiment [5] is 17.8 µM (active).
On to `C[C@@H]1C[C@H]2[C@@H]3C[C@H](F)C4=CC(=O)C=C[C@]4(C)[C@@]3(F)[C@@H](O)C[C@]2(C)[C@@]1(O)C(=O)CO`, for which, in experiment [8], the Potency is 1.41 µM (active).
`CCS(=O)(=O)CCn1c([N+](=O)[O-])cnc1C`: in experiment [3], the Potency result is “inactive”.
As to `COc1cccc2sc(N)nc12`, the Potency is 11.3 µM (active) in experiment [7], 56.7 µM (active) in [6], 22.6 µM (active) in [2] and 10.1 µM (active) in experiment [4]. Besides, the Potency entry in experiment [5] and in experiment [3] was “inactive” each time.
For the compound `Cc1cc(O)c2c(c1)C(=O)c1cccc(O)c1C2=O`, the Potency entry in experiment [7], in experiment [6], in [5], in experiment [3] and in [4] was “inactive” in each case. For the same compound, in [2], the Potency was 15.5 µM (active).
As to `Cc1ncc([N+](=O)[O-])n1CC(O)CCl` (centres undefined), in experiment [3], the Potency result was “inactive”.
Turning to `CCC(C)(CCC(C)C)C(=O)[O-].CCC(C)(CCC(C)C)C(=O)[O-].[Zn+2]` (centres undefined), the Potency entry in experiment [7], in experiment [3] and in experiment [4] was “inactive” each time. The Potency in experiment [6] and in [5] was 17.8 µM (active) throughout.
Turning to `C=COCCOCCOC=C`, the Potency result in [1], in experiment [6], in experiment [5], in experiment [3] and in experiment [4] was “inactive” throughout.
Take `CCCO`: the Potency entry in [1], in experiment [5], in experiment [2], in experiment [3] and in experiment [4] was “inactive” throughout.
Take `CC(=O)c1ccc(OCC(=O)N2CCCCC2)cc1`: the Potency entry in [7], in experiment [5], in experiment [2], in experiment [3] and in [4] was “inactive” each time.
With `Cc1cccc(NC(=S)N(C)C)c1`, the Potency result in experiment [7], in [5], in experiment [3] and in [4] was “inactive” in each case. For the same compound, in experiment [2], the Potency is 35.6 µM (active).
`CCOC(=O)CC(CC(=O)OCC)(OC(C)=O)C(=O)OCC`: the Potency result in experiment [7], in experiment [3] and in [4] was “inactive” in each case. The Potency in [5] was 28.3 µM (active).
On to `SCCSCCS`, for which the Potency result in [7], in experiment [6], in experiment [5], in experiment [2], in experiment [3] and in experiment [4] was “inactive” in each case.
As for `c1ccccc1`, the Potency result in experiment [7], in [6], in [5], in [2] and in experiment [4] was “inactive” each time.
Regarding `CC(=O)OC(C(=O)c1ccccc1)c1ccccc1` (centres undefined), the figures for the Potency in [7], in experiment [5] and in [2] were 35.7 µM (active), 31.9 µM (active) and 40.1 µM (active), respectively. Also, the Potency result in experiment [3] and in experiment [4] was “inactive” throughout.
